{"source": "PubChem BioAssay AID2685", "about": "(National Center for Advancing Translational Sciences (NCATS), 2010)", "note": "Screen size: about 320,000 compounds; about 2,100 (0.66%) were called active. Inconclusive results (about 53%) are left out. Calls come from the whole dose curve; as a rule, active = well fitted inhibition curve with a large enough effect in the signal ratio, with a control signal flat (not every such curve was filed as active); inconclusive = small, poorly fitted or top-dose-only effect, or effect the other way, or a change in a side signal; inactive = flat fitted curve, though single readings scatter; the % refers to the signal ratio. Shown is part of a subset that was picked to be rich in actives. Potency is the fitted concentration of half-maximal effect."}
{"experiment": "qHTS Assay for Lipid Storage Modulators in Drosophila S3 Cells;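 for cell number change: cells counted by Cell Tracker Red CMTPX staining in the red channel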; for lipid storage change, negative = inhibition: % is set by controls: 0 for no effect and ±100 for the full control effect", "settings": "BODIPY lipid droplet fluorescence, 18-24 h, cells fed with added oleic acid; cell number change: measured here: cell count max response; series mostly up to 46.1 µM", "outline": "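Drosophila S3 cells got compounds at several concentrations plus oleic acid (400 uM solution). Laser-scanning cytometry with 488 nm excitation read lipid droplets at 500-530 nm and cells at 575-640 nm. Percent activity was relative to 20 uM Triacsin C.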", "units": {"cell number change": "%"}}
{"smiles": "CS(=O)(=O)c1ccc(C(=O)Nc2cccc(-c3nc4ccccc4[nH]3)c2)cc1", "Potency": "inactive", "cell number change": 3.88}
{"smiles": "COc1ccc(OC)c(S(=O)(=O)NNC(=S)Nc2ccc3c(c2)OCO3)c1", "Potency": "inactive", "cell number change": 5.94}
{"smiles": "Cc1noc(C)c1S(=O)(=O)N1CCCC(C(=O)NCCc2ccc(Cl)cc2)C1", "note": "(centres undefined)", "Potency": "inactive"}
{"smiles": "CCC(C)Oc1nc2c(c(=O)n(C)c(=O)n2C)n1C", "note": "(centres undefined)", "Potency": "inactive", "cell number change": 14.8}
{"smiles": "COC(=O)c1ccccc1NC(=O)CCNC(=O)Cn1cnc2ccccc2c1=O", "Potency": "inactive", "cell number change": -2.73}
{"smiles": "Cc1c(OC(C)C(=O)NCCCN2CCOCC2)ccc2c3c(c(=O)oc12)CCCC3", "note": "(centres undefined)", "Potency": "inactive", "cell number change": 8.4}
{"smiles": "O=C(c1ccc(NC(=O)C2(c3ccccc3)CCOCC2)cc1)N1CCOCC1", "Potency": "23.1 µM (active)", "cell number change": -1.58}
{"smiles": "COc1ccc(Cl)cc1NC(=O)COC(=O)c1c(-c2ccccc2)noc1C", "Potency": "inactive", "cell number change": -24.6}
{"smiles": "COc1ccccc1NC(=O)C1CCCN(S(=O)(=O)c2ccccc2)C1", "note": "(centres undefined)", "Potency": "5.8 µM (active)", "cell number change": -11}
{"smiles": "C=CCn1c(CCNC(=O)c2ccco2)nc2ccccc21", "Potency": "inactive", "cell number change": 8.97}
{"smiles": "O=c1c(Cl)c(NCc2ccccc2Cl)cnn1C12CC3CC(CC(C3)C1)C2", "Potency": "13 µM (active)", "cell number change": -8.24}
{"smiles": "COc1cc2[nH]c(=O)n(Cc3ccc(C(=O)NCC4CCCO4)cc3)c(=O)c2cc1OC", "note": "(centres undefined)", "Potency": "inactive", "cell number change": 12.5}
{"smiles": "O=C(NCc1cccc(C(F)(F)F)c1)C1CCCN(c2ncccn2)C1", "note": "(centres undefined)", "Potency": "inactive", "cell number change": 23.6}
{"smiles": "Cc1cccc(N2CCN(C(=O)CCCCCn3c(=S)[nH]c4ccc(N5CCOCC5)cc4c3=O)CC2)c1C", "Potency": "20.6 µM (active)", "cell number change": 1.42}
{"smiles": "COc1cc(C(c2c(C)[nH][nH]c2=O)c2c(C)[nH][nH]c2=O)ccc1OS(=O)(=O)c1ccccc1", "Potency": "inactive", "cell number change": -3.94}
{"smiles": "Cc1cc(Cl)ccc1NC(=S)NCc1ccco1", "Potency": "inactive", "cell number change": -9.3}
{"smiles": "COc1ccc(N2C(=O)CC(N3CCN(c4cccc(Cl)c4)CC3)C2=O)cc1", "note": "(centres undefined)", "Potency": "inactive", "cell number change": -1.05}
{"smiles": "Cc1c(C(N)=O)sc2ncn(CC(=O)N(C)C3CCCCC3)c(=O)c12", "Potency": "inactive", "cell number change": 7.26}
{"smiles": "O=C(O)c1c(Cl)nc2ccccn12", "Potency": "4.61 µM (active)", "cell number change": -7.31}
{"smiles": "CSc1cc(C)n(-c2ccccc2C)c(=S)c1C(C)=O", "Potency": "29.1 µM (active)", "cell number change": 16.2}
{"smiles": "CC(C)N1C/C(=C/c2ccsc2)C(=O)/C(=C/c2ccsc2)C1", "Potency": "14.6 µM (active)", "cell number change": -15.9}
{"smiles": "COC(=O)c1ccc(NC(=O)CSc2nc3[nH]ncc3c(=O)[nH]2)cc1", "lipid storage change, negative = inhibition": "-11.4% [at 0.0737 µM] (inactive)"}
{"smiles": "COc1ccc(CNC(=O)COC(=O)c2cc3ccccc3o2)cc1", "Potency": "inactive"}
{"smiles": "CCOC(=O)c1cnc2c(OC)cccc2c1Oc1ccccc1", "Potency": "inactive", "cell number change": 0.518}
{"smiles": "O=C(NCCc1ccccc1)C1CCCN1C(=O)Nc1ccc(F)cc1", "note": "(centres undefined)", "Potency": "inactive", "cell number change": -10}
{"smiles": "O=C(Nc1cccc2ncccc12)c1ccc([N+](=O)[O-])o1", "Potency": "16.4 µM (active)", "cell number change": 26.1}
{"smiles": "O=C(Nn1cnc2ccccc2c1=O)c1ccccc1F", "Potency": "inactive", "cell number change": -5}
{"smiles": "O=S(=O)(NCC(c1ccccc1)N1CCC(O)CC1)c1ccc(Cl)cc1", "note": "(centres undefined)", "Potency": "inactive"}
{"smiles": "CN(C(=O)CSc1nc2sc3c(c2c(=O)n1C)CCC3)C1CCS(=O)(=O)C1", "note": "(centres undefined)", "Potency": "inactive", "cell number change": -5.19}
{"smiles": "CN(C)CCN(Cc1ccccc1)S(=O)(=O)c1ccc(-c2ccc(=O)[nH]n2)s1", "Potency": "inactive"}
{"smiles": "O=C(NCS(=O)(=O)c1ccccc1)c1ccccc1", "Potency": "23.1 µM (active)", "cell number change": 0.335}
{"smiles": "O=C(NCCN1CCOCC1)c1ccncc1", "Potency": "inactive", "cell number change": -7.07}
{"smiles": "COc1ccc(Cc2nc3ccc(C(=O)NC(C)c4cn(C)nc4C)cc3o2)cc1", "note": "(centres undefined)", "Potency": "inactive", "cell number change": -22.9}
{"smiles": "Cc1c(OCC(=O)NCC(O)c2ccccc2)ccc2c3c(c(=O)oc12)CCCC3", "note": "(centres undefined)", "Potency": "inactive", "cell number change": -19.4}
{"smiles": "Cc1cc(C(=O)CCl)c(C)n1CCc1ccc(F)cc1", "Potency": "inactive", "cell number change": -8.52}
{"smiles": "COc1cccc(C2=NOC(C(=O)Nc3cccnc3Cl)C2)c1", "note": "(centres undefined)", "Potency": "inactive", "cell number change": 3.11}
{"smiles": "CCN(CC)C(=O)CSc1nc(N)c(C#N)c(-c2cccs2)c1C#N", "Potency": "inactive", "cell number change": -4.19}
{"smiles": "CC(C)c1ccc2[nH]c3nc(SCC(=O)N4CCOCC4)nnc3c2c1", "Potency": "inactive", "cell number change": -11.8}
{"smiles": "CSCC[C@H](NC(=O)COc1ccc(Cl)cc1)C(=O)N1CCC2(CC1)NCCc1[nH]cnc12", "Potency": "inactive"}
{"smiles": "Cc1nc2c(sc(=S)n2Cc2ccco2)c(=O)n1CC(=O)Nc1ccccc1Cl", "Potency": "inactive", "cell number change": 8.56}
{"smiles": "COc1ccc(NC(=O)C(c2ccc(OC)cc2)N(C)C(=O)Cc2cccs2)cc1", "note": "(centres undefined)", "Potency": "inactive", "cell number change": 9.03}
{"smiles": "COc1ccc(Nc2c3c(nc4ccccc24)CCC3)cc1", "Potency": "inactive", "cell number change": 21.3}
{"smiles": "CCn1c(=Nc2ccc(N3CCOCC3)cc2)ccc2ccccc21", "Potency": "9.2 µM (active)", "cell number change": -184}
{"smiles": "CC(=O)NN1C(=O)c2ccccc2NC1c1cccc([N+](=O)[O-])c1", "note": "(centres undefined)", "Potency": "inactive", "cell number change": -1.27}
{"smiles": "Cc1nc2ccc(NS(=O)(=O)c3ccc(F)cc3F)cc2s1", "Potency": "13 µM (active)", "cell number change": -1.41}
{"smiles": "O=C(Cc1cccs1)N(CC1CCCO1)C1(C(=O)NC2CCCC2)CCCCC1", "note": "(centres undefined)", "Potency": "inactive", "cell number change": -0.501}
{"smiles": "CCOc1cc2[nH]c(=O)n(CCc3ccc(OC)c(OC)c3)c(=O)c2cc1OCC", "Potency": "inactive", "cell number change": 0.389}
{"smiles": "COc1ccc(CCNC(=O)Cn2cccc2C(=O)c2ccccc2C)cc1OC", "Potency": "20.6 µM (active)", "cell number change": -20.4}
{"smiles": "COc1ccc(/C=N\\Nc2ccccc2[N+](=O)[O-])c(C(=O)O)c1OC", "Potency": "inactive", "cell number change": 2.19}
{"smiles": "CCOc1ccccc1NCc1cc(=O)oc2cc(C)ccc12", "Potency": "inactive", "cell number change": -3.97}
{"smiles": "Cc1csc(N(C(=O)Cc2ccccc2F)c2ccccc2)n1", "Potency": "inactive", "cell number change": 3.81}
{"smiles": "CCOc1ccc(OCC)c(S(=O)(=O)NCc2ccccn2)c1", "Potency": "inactive", "cell number change": -15.9}
{"smiles": "CCOC(=O)c1c(SCC(=O)Nc2nc(C)cs2)nc(=O)[nH]c1C", "Potency": "13 µM (active)", "cell number change": 11.9}
{"smiles": "COc1ccc(C(=O)Nc2ccccc2N2CCOCC2)cc1Br", "Potency": "inactive", "cell number change": -0.289}
{"smiles": "CN1CCN(c2nc3ccccn3c(=O)c2C=O)CC1", "Potency": "inactive", "cell number change": 25}
{"smiles": "O=C(NCC1CCCO1)c1ccc(NC(=O)c2ccc([N+](=O)[O-])cc2)cc1", "note": "(centres undefined)", "Potency": "inactive", "cell number change": 13.2}
{"smiles": "O=c1[nH]cnc2sc3c(c12)CCC3", "Potency": "inactive", "cell number change": 25.4}
{"smiles": "O=C(Cc1ccccc1)NNC1CC(=O)N(c2ccccc2)C1=O", "note": "(centres undefined)", "Potency": "inactive", "cell number change": 0.451}
{"smiles": "O=C1C(Cc2ccc(O)cc2)NC(=S)N1C1CCCCC1", "note": "(centres undefined)", "Potency": "inactive", "cell number change": 9.32}
{"smiles": "C/C=C/COC(=O)C1=C(C)NC(=O)NC1c1ccc2c(c1)OCO2", "note": "(centres undefined)", "Potency": "inactive", "cell number change": 9.12}
